In paper PMC5540273 (PLoS ONE, 2017):
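Further: KINOMEscan kinase panel screen.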

The molecules below were run on LATS1. Settings: concentration: 1 μM, replicates: in singlicate; n = 1.
In the case of `COc1ccc(Nc2nccc(N3CCC(NC(=O)Nc4cccc(OC)c4)C3)n2)cc1` (stereo not shown) [GSK1379742], the “%Inh” value is reported as 0%.
With `Cc1ccc(C)c(NC(=O)NC2CCN(c3ccnc(Nc4ccc(F)cc4)n3)C2)c1` (stereo not shown) [GSK1379720] the “%Inh” value was 12%.
For `c1ccc(-c2n[nH]cc2Nc2ccnc3ccccc23)nc1` [GW694077], the “%Inh” value was 0%.
With `COc1cc(Nc2nccc(N3CCC(NC(=O)Nc4cccc(C(C)=O)c4)C3)n2)cc(OC)c1OC` (stereo not shown) [GSK1379753] the “%Inh” value was 0%.
With `O=C(Nc1cccc(-c2nn3ncccc3c2-c2ccnc(Nc3ccccc3)n2)c1)c1c(F)cccc1F` [GSK198271] the “%Inh” value was 0%.
With `c1ccc(-c2cnc3nccnn23)cc1` [AH20685] the “%Inh” value was 0%.
`Cl.c1ccc(-c2ccc3c(Nc4ccc5[nH]ncc5c4)ccnc3c2)nc1` [GW440137] was tested, and the “%Inh” value was 0%.
`Fc1ccc(-c2ncn(C3CCNCC3)c2-c2ccnc(Oc3ccc(-c4ccccc4)cc3)n2)cc1` [SB-245391] was tested, and the “%Inh” value was 0%.
`Clc1ccc(-c2nn3ncccc3c2-c2ccnc(Nc3ccc4c(c3)OCCO4)n2)cc1` [GW829116] was tested, and the “%Inh” value was 0%.
With `Cc1ccc(F)c(C(=O)Nc2cccc(-c3nn4ccccc4c3-c3ccnc(Nc4cccc(F)c4)n3)c2)c1F` [GSK361061] the “%Inh” value was 1%.
For `CNC(=O)c1ccccc1Nc1nc(Nc2ccc(N3CCOCC3)cc2)ncc1Cl.Cl` [GSK1576028], the “%Inh” value was 32%.
With `Cc1cccc(Nc2nc(N[C@H]3CCNC3)ncc2C(N)=O)c1.Cl` [GSK2197149] the “%Inh” value was 0%.
For `CCn1c(-c2nonc2N)nc2c(C#CC(C)(C)O)nc(OC[C@H](N)c3ccccc3)cc21` [GSK943949], the “%Inh” value was 59%.
